PubChem BioAssay (NCATS)
A number with no mark means an inactive call. Records with an inconclusive call do not appear. A call without a number means that no potency is given here. Calls of active or inactive are those of the source. Unless noted, calls come from the whole dose curve; as a rule, active = well fitted curve in the direction sought with a large enough effect; inconclusive = small, poorly fitted or top-dose-only effect, or another doubt; inactive = no such curve, though single readings can be large; an effect the other way counts as inactive or inconclusive.

Experiments:
[1] = molecular target: Cytochrome P450 1A2 (Homo sapiens) (UniProt P05177); test: p450-cyp1a2 (AID 410; calls by dose curve; note: potency is the fitted concentration of half-maximal effect)
Procedure, shortened: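 Inhibition was calculated relative to 57 uM furafylline (full inhibition). The reaction used human CYP1A2 at 20nM with Luciferin-ME at its Km, 100uM, driven by an NADPH-regenerating system for 60 min at room temperature.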

[2] = molecular target: Mitogen-activated protein kinase 10 (Mus musculus) (UniProt Q61831); test: JNK3 AlphaScreen Assay (AID 530; active = well fitted curve in either direction with a large enough effect, not every such curve was filed as active;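 note: kinase came from lysate of stimulated human HepG2 cells; signal reports phosphorylation of biotinylated GST-cJun 1-79 at Ser73 with 10 µM ATP; series mostly up to about 57 µM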)
Procedure, shortened: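 JNK3 came from HepG2 lysates pre-activated with IL-1beta and TNF-alpha and phosphorylated biotinylated GST-cJun (1-79) at 10 uM ATP, pH 7.6, room temperature. Compounds were titrated. AlphaScreen signal used anti-phospho-cJun (Ser73) antibody.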

[3] = molecular target: 3',5'-cyclic-AMP phosphodiesterase 4B (Homo sapiens) (UniProt Q07343); test: qHTS Assay for Inhibitors of PDE-IV (AID 607; active = well fitted activation curve with a large enough effect in the main read-out, with a control signal flat, not every such curve was filed as active)
Procedure, shortened: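 ACTOne HEK293 cells carry a modified cAMP-gated CNG channel and express endogenous PDE4; plated 1000 cells/well, compounds up to 22.9 uM final. Membrane-potential dye fluorescence (ex 535/em 590) was read; parental cells received 10 uM forskolin + 100 uM RO 20-1724.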

[4] = molecular target: Cytochrome P450 2C9 (Homo sapiens) (UniProt P11712); test: qHTS Assay for Inhibitors and Substrates of Cytochrome P450 2C9 (AID 883); note: nearly all actives have a fitted effect of over 60% in size; note: potency is the fitted concentration of half-maximal effect
Procedure, shortened: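 Human CYP2C9 (10nM) hydroxylated Luciferin-H (100uM, at its KM) to luciferin in 25mM KPO4. Compound was preincubated 10 min at 37C, then NADPH regeneration started a 60 min reaction at 37C. Luminescence was read after detection reagent, normalized to 57uM sulphaphenazole.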

[5] = molecular target: Cytochrome P450 3A4 (Homo sapiens) (UniProt P08684); test: qHTS Assay for Inhibitors and Substrates of Cytochrome P450 3A4 (AID 884); note: potency is the fitted concentration of half-maximal effect; nearly all actives have a fitted effect of over 50% in size
Procedure, shortened: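 20 nM human CYP3A4 with 25 uM Luciferin-PPXE (at KM) in 200 mM KPO4, preincubated 10 min with compound; NADPH regeneration started a 60 min RT reaction. Luciferin detected by luminescence, normalized to 57 uM ketoconazole as full inhibition.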

[6] = molecular target: Cytochrome P450 3A4 (Homo sapiens) (UniProt P08684); test: qHTS Assay for Activators of Cytochrome P450 3A4 (AID 885); note: nearly all actives have a fitted effect of over 65% in size
Procedure, shortened: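 20nM CYP3A4 + 25uM Luciferin-PPXE (=KM), 200mM KPO4; cpd 10 min RT; NADPH regen, 60 min RT; stop w/ detection buffer, 20 min; luminescence. Normalized to 57 uM ketoconazole.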

[7] = molecular target: Cytochrome P450 2C19 (Homo sapiens) (UniProt P33261); test: qHTS Assay for Inhibitors and Substrates of Cytochrome P450 2C19 (AID 899); note: nearly all actives have a fitted effect of over 60% in size; note: potency is the fitted concentration of half-maximal effect
Procedure, shortened: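 Human CYP2C19 (5nM) with Luciferin-H EGE at 10uM (its KM) in 50mM KPO4 was preincubated with compound for 10 min at 37C. NADPH regeneration started a 60 min 37C reaction. Luciferin was read by luminescence, normalized to 57uM ketoconazole.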

[8] = molecular target: Cytochrome P450 2D6 (Homo sapiens) (UniProt P10635); test: qHTS Assay for Inhibitors and Substrates of Cytochrome P450 2D6 (AID 891); note: nearly all actives have a fitted effect of over 60% in size; note: potency is the fitted concentration of half-maximal effect
Procedure, shortened: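 Human CYP2D6 (5 nM) with 30 uM Luciferin-ME EGE (at Km) in 100 mM KPO4, compound preincubated 10 min, then NADPH regeneration system for 60 min at room temperature. Luciferin read by luminescence; normalized to 1.43 uM quinidine.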

Chain of Cytochrome P450 2C9 (Homo sapiens) (P11712 whole entry, looked up): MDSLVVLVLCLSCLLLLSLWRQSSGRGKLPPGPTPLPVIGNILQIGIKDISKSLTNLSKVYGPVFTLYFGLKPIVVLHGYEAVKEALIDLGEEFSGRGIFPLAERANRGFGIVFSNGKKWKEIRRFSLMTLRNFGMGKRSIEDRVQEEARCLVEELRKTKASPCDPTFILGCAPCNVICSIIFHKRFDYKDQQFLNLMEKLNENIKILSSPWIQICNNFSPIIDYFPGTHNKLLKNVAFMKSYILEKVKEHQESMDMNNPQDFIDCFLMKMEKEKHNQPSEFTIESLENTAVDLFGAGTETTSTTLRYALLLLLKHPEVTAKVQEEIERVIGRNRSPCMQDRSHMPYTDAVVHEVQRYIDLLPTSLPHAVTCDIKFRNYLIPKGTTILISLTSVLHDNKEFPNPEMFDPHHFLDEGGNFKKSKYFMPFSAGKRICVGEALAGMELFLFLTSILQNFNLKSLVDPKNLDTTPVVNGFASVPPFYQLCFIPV
Chain of 3',5'-cyclic-AMP phosphodiesterase 4B (Homo sapiens) (Q07343 whole entry, looked up): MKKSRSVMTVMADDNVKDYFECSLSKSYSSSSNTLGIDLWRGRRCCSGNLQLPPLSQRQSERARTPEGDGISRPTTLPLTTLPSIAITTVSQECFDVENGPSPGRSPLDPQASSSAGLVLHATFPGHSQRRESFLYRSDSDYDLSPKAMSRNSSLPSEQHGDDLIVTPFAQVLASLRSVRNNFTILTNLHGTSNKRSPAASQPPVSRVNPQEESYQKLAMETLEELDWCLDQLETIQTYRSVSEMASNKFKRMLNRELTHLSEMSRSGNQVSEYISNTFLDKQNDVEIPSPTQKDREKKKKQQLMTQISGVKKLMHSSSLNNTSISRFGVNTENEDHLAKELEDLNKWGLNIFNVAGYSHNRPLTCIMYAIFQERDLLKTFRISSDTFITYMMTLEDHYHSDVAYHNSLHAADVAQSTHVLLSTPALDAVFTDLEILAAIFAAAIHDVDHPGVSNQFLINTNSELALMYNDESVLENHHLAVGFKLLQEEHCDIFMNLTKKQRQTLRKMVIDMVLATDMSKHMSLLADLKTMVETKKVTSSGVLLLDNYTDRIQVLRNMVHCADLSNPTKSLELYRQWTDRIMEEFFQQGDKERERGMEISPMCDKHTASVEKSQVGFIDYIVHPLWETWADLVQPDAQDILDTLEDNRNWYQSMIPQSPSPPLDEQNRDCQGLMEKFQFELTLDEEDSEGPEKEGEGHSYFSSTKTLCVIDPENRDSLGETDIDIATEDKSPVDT
Chain of Cytochrome P450 3A4 (Homo sapiens) (P08684 whole entry, looked up): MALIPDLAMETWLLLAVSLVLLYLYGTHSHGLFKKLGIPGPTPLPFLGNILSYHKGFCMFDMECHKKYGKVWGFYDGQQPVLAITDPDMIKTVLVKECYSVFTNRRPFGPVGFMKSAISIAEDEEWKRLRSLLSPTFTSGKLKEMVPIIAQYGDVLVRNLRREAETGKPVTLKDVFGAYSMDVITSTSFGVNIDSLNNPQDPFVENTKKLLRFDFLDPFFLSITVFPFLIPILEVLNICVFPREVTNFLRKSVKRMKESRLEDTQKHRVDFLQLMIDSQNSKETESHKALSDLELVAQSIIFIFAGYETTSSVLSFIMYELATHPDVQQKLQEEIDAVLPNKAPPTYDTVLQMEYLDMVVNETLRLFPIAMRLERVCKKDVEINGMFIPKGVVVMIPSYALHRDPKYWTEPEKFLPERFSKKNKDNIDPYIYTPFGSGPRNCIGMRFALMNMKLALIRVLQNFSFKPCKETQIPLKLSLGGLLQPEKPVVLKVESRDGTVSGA
Chain of Cytochrome P450 2D6 (Homo sapiens) (P10635 whole entry, looked up): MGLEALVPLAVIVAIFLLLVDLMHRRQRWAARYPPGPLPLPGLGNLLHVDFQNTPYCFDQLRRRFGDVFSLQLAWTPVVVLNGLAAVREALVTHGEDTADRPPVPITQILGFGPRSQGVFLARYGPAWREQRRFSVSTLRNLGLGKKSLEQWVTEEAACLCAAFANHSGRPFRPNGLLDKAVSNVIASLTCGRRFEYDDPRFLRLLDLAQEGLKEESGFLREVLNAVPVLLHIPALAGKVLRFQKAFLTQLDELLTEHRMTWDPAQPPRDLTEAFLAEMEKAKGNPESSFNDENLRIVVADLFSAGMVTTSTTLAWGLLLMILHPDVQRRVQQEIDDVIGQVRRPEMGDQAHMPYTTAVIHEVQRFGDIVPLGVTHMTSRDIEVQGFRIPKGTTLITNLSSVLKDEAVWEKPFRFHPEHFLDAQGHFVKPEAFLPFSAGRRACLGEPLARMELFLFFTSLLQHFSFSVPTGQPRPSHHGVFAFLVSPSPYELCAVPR
Chain of Cytochrome P450 2C19 (Homo sapiens) (P33261 whole entry, looked up): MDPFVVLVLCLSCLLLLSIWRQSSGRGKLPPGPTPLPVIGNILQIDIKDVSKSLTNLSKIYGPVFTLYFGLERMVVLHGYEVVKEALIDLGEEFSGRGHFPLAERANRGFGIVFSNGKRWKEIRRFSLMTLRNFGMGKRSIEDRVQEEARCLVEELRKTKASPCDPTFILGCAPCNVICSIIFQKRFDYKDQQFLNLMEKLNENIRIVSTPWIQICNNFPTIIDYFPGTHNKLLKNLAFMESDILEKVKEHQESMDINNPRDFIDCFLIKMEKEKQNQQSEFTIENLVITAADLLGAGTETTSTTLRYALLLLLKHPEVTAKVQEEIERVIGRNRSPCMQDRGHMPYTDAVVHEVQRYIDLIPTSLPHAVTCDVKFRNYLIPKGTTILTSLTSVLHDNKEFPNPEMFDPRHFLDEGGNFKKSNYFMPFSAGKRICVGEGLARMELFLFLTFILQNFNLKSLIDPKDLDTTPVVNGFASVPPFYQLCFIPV
Chain of Cytochrome P450 1A2 (Homo sapiens) (P05177 whole entry, looked up): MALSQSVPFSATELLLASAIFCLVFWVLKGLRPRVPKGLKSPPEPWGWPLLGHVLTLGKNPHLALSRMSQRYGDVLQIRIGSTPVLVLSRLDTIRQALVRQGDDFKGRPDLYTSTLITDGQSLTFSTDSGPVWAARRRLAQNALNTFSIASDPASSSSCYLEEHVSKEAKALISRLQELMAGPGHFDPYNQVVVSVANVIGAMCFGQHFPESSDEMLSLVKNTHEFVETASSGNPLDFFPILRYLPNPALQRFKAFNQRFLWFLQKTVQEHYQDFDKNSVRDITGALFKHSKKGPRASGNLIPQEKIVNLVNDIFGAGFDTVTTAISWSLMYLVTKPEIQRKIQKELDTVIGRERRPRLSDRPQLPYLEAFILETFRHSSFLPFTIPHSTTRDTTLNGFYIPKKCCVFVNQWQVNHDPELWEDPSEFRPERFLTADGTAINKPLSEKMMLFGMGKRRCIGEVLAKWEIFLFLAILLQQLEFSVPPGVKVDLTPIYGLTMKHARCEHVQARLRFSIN

Row | SMILES | Potency [1] | Potency [2] | Potency [3] | Potency [4] | Potency [5] | Potency [6] | Potency [7] | Potency [8]
1 | COC(=O)[C@@]1(Cc2ccc(F)cc2)[C@H]2c3cc(C(=O)N4CCCC4)n(Cc4ccc(C)o4)c3C[C@H]2CN1C(=O)c1ccccc1 | 10 µM (active) | inactive | inactive | 3.98 µM (active) | 3.16 µM (active) | inactive | 5.01 µM (active) | –
2 | COC(=O)[C@@]1(Cc2ccc(OC)cc2)[C@H]2c3cc(C(=O)N4CCCC4)n(CCc4c[nH]c5cc(F)ccc45)c3C[C@H]2CN1C(=O)c1ccccc1 | 39.8 µM (active) | inactive | inactive | 3.16 µM (active) | 1.26 µM (active) | inactive | 3.98 µM (active) | –
3 | C=C(CC1([C@@H](NP(=O)(c2ccccc2)c2ccccc2)[C@H]2C[C@@H]2CCCC)CC1)c1cccc(OC)c1 | 12.6 µM (active) | inactive | inactive | – | 2.51 µM (active) | inactive | – | –
4 | CCCCCC1=C2CNC(CC(C)C)(C(=O)OC)C=C2C(C)C1=O (stereo not drawn) | 25.1 µM (active) | inactive | inactive | 3.16 µM (active) | – | inactive | – | 5.01 µM (active)
5 | C[C@@H](C(=O)Nc1ccc2ccccc2c1)[C@@H]1C[C@@]1(C)[C@@H](NS(=O)(=O)c1ccc2ccccc2c1)c1ccccc1 | 10 µM (active) | inactive | inactive | inactive | – | inactive | – | –
6 | COC(=O)[C@@]1(Cc2ccccc2)[C@H]2c3cc(C(=O)N(C)C)n(Cc4ccsc4Br)c3C[C@H]2CN1C(=O)c1ccccc1 | inactive | inactive | inactive | 3.98 µM (active) | 1.58 µM (active) | inactive | 2 µM (active) | –
7 | CC(=O)N[C@@H](c1ccccc1)[C@]1(C)C[C@H]1[C@@H](C)C(=O)Nc1ccc2ccccc2c1 | 12.6 µM (active) | inactive | inactive | 6.31 µM (active) | – | inactive | 0.398 µM (active) | –
8 | COC(=O)[C@H]1C[C@@H]1[C@H](NC(=O)c1cccnc1)c1ccccc1 | 12.6 µM (active) | inactive | inactive | – | 5.01 µM (active) | inactive | – | –
9 | COCC1C2CC[C@H]3C(OCc4ccc(OC)cc4)OC[C@]4(C)[C@H]3C2=C(CN4C(=O)OC(C)(C)C)[C@H](C)C1COC (stereo partly drawn) | 15.8 µM (active) | inactive | inactive | – | 1.58 µM (active) | inactive | – | –
10 | Nc1ccccc1C#Cc1ccccc1 | 0.501 µM (active) | inactive | inactive | 7.94 µM (active) | – | inactive | – | –
11 | CC1=C(\C=C/C(C)=C/C=C\C(C)=C\CO)C(C)(C)CCC1 | inactive | inactive | inactive | inactive | – | – | inactive | –
12 | C[C@@H](C(=O)Nc1ccc2ccccc2c1)[C@H]1C[C@]1(C)[C@H](NC(=O)OCc1ccccc1)c1ccccc1 | 3.98 µM (active) | inactive | inactive | 1.58 µM (active) | – | inactive | – | –
13 | COC(=O)[C@@]1(Cc2ccc(F)cc2)[C@H]2c3cc(C(=O)N4CCCC4)n(Cc4ccccn4)c3C[C@H]2CN1C(=O)c1ccccc1 | 20 µM (active) | inactive | inactive | 2 µM (active) | – | inactive | – | –
14 | C[C@@H](C(=O)NCc1cccc2ccccc12)[C@H]1C[C@]1(C)[C@H](NC(=O)OCc1ccccc1)c1ccccc1 | 25.1 µM (active) | inactive | inactive | 3.16 µM (active) | – | inactive | 2.51 µM (active) | –
15 | COC(=O)[C@@]1(Cc2ccccc2)[C@H]2c3cc(C(=O)N4CCCC4)n(Cc4c(CO)[nH]cc(C)c4=O)c3C[C@H]2CN1C(=O)c1ccccc1 | 5.01 µM (active) | inactive | inactive | – | 2.51 µM (active) | inactive | – | –
16 | CC(C)[C@@H](CC(=O)N[C@@H]1CCNC[C@H]1C(=O)N[C@H](CC(=O)N[C@@H](CCC(=O)O)CC(=O)O)Cc1c[nH]c2ccccc12)NC(=O)C[C@H](CO)NC(=O)[C@@H]1CCCC[C@H]1N | inactive | inactive | inactive | inactive | – | – | inactive | inactive
17 | COC(=O)[C@@]1(Cc2ccc(F)cc2)[C@H]2c3cc(C(=O)N(C)C)n(Cc4ccc(Cl)c(C(F)(F)F)c4)c3C[C@H]2CN1C(=O)c1ccccc1 | 15.8 µM (active) | inactive | inactive | 3.98 µM (active) | – | inactive | – | –
18 | O=C(NCCc1c[nH]c2ccccc12)[C@@H]1C[C@H]1[C@@H](NP(=O)(c1ccccc1)c1ccccc1)c1ccccc1 | 15.8 µM (active) | inactive | inactive | 0.251 µM (active) | 1.26 µM (active) | inactive | 6.31 µM (active) | –

Row | SMILES | Potency [1] | Potency [2] | Potency [3] | Potency [4] | Potency [5] | Potency [6] | Potency [7] | Potency [8]
19 | O=C(Nc1ccc2ccccc2c1)[C@H]1C[C@@H]1[C@H](NP(=O)(c1ccccc1)c1ccccc1)c1ccccc1 | 10 µM (active) | inactive | inactive | 3.16 µM (active) | – | inactive | 3.16 µM (active) | –
20 | CC(C)C[C@@H](CC(=O)N[C@@H](CCC(=O)O)CC(=O)O)NC(=O)[C@@H]1CNCC[C@H]1NC(=O)C[C@H](CCCN)NC(=O)C[C@H](Cc1ccccc1)NC(=O)[C@@H]1CNCC[C@H]1N | 31.6 µM (active) | inactive | inactive | inactive | – | – | inactive | inactive
21 | COC(=O)[C@@]1(Cc2ccc(OC)cc2)[C@H]2c3cc(C(=O)N4CCCC4)n(Cc4cc(F)cc5c4OCOC5)c3C[C@H]2CN1C(=O)c1ccccc1 | inactive | inactive | inactive | 6.31 µM (active) | 2.51 µM (active) | inactive | 7.94 µM (active) | –
22 | COC(=O)[C@@]1(Cc2ccccc2)[C@H]2c3cc(C(=O)N4CCCC4)n(Cc4cccc5ccccc45)c3C[C@H]2CN1C(=O)c1ccccc1 | 15.8 µM (active) | inactive | inactive | 0.251 µM (active) | 1.58 µM (active) | inactive | 2.51 µM (active) | –
23 | C[C@@H](C(=O)Nc1ccc2ccccc2c1)[C@H]1C[C@]1(C)[C@H](NP(=O)(c1ccccc1)c1ccccc1)c1ccccc1 | 10 µM (active) | inactive | inactive | 3.16 µM (active) | – | inactive | – | –
24 | CCCCCCN(C(=O)CCCCCN1C(=O)NC(c2ccc(-c3ccccc3)cc2)C(C(=O)OCc2ccccc2)=C1C)C(C(=O)NCCCC)c1ccc(OCC(=O)OC)c(C(=O)OC)c1 (stereo not drawn) | 12.6 µM (active) | inactive | inactive | 0.158 µM (active) | – | – | inactive | inactive
25 | Cc1nn(C)c(Cl)c1S(=O)(=O)N[C@@H](c1ccccc1)[C@]1(C)C[C@H]1[C@@H](C)C(=O)Nc1ccc2ccccc2c1 | 5.01 µM (active) | inactive | inactive | – | 1.26 µM (active) | inactive | – | –
26 | COC(=O)[C@@]1(Cc2ccc(F)cc2)[C@H]2c3cc(C(=O)N4CCCC4)n(Cc4ccccc4)c3C[C@H]2CN1C(=O)c1ccccc1 | 20 µM (active) | inactive | inactive | 3.98 µM (active) | – | inactive | – | –
27 | COC(=O)[C@@]1(Cc2ccc(F)cc2)[C@H]2c3cc(C(=O)N4CCCC4)n(CCc4c[nH]c5ccccc45)c3C[C@H]2CN1C(=O)c1ccccc1 | inactive | inactive | inactive | 2.51 µM (active) | – | inactive | – | –
28 | CC1=C(C(=O)OCc2ccccc2)C(c2ccc3ccccc3c2)NC(=O)N1CCCCCC(=O)O (stereo not drawn) | 20 µM (active) | inactive | inactive | 7.94 µM (active) | – | inactive | – | –
29 | COC(=O)[C@@]1(Cc2ccccc2)[C@H]2c3cc(C(=O)N4CCCC4)n(Cc4ccsc4Br)c3C[C@H]2CN1C(=O)c1ccccc1 | inactive | inactive | inactive | 2 µM (active) | 3.98 µM (active) | inactive | 2.51 µM (active) | –
30 | COC(=O)[C@@H]1C[C@H]1[C@@H](NC(=O)Oc1ccc(F)cc1)c1ccccc1 | 3.16 µM (active) | inactive | inactive | 3.98 µM (active) | – | inactive | – | –
31 | C[C@@H](C(=O)Cc1ccc2ccccc2c1)[C@@H]1C[C@@]1(C)[C@@H](NP(=O)(c1ccccc1)c1ccccc1)c1ccccc1 | 10 µM (active) | inactive | inactive | 3.16 µM (active) | – | inactive | – | –
32 | CC1(C)C(=O)C(c2ccccc2)=C2CN3C(=O)N(CCc4ccccc4)C(=O)C3(Cc3ccc(C(F)(F)F)cc3)C=C21 (stereo not drawn) | inactive | inactive | inactive | – | 2 µM (active) | inactive | – | –
33 | NCCC[C@@H](CC(=O)N[C@@H]1CCCC[C@H]1C(=O)N[C@H](CC(=O)N[C@@H](CCC(=O)O)CC(=O)O)Cc1c[nH]c2ccccc12)NC(=O)C[C@H](Cc1c[nH]c2ccccc12)NC(=O)[C@@H]1CNCC[C@H]1N | inactive | inactive | inactive | inactive | – | – | inactive | inactive
34 | C[C@@H](C(=O)NCCc1c[nH]c2ccccc12)[C@@H]1C[C@@]1(C)[C@@H](NC(=O)OCc1ccccc1)c1ccccc1 | 12.6 µM (active) | inactive | inactive | 2.51 µM (active) | 3.16 µM (active) | inactive | 0.794 µM (active) | –
35 | O=C(NCCc1c[nH]c2ccccc12)[C@H]1C[C@@H]1[C@H](NP(=O)(c1ccccc1)c1ccccc1)c1ccccc1 | 12.6 µM (active) | inactive | inactive | 2 µM (active) | 1.58 µM (active) | inactive | 1.26 µM (active) | –
36 | CNC(=O)[C@H](C)[C@@H]1C[C@@]1(C)[C@@H](NC(=O)OCc1ccccc1)c1ccccc1 | 20 µM (active) | inactive | inactive | – | 2.51 µM (active) | inactive | 0.631 µM (active) | 3.16 µM (active)
